# Reference: PubChem BioAssay (Tox21)
# “And” between values parts separate entries of the source, which are not always exact repeats. Equal entries are not always repeated. Results filed as inconclusive are left out. The source made the active and inactive calls. The call rests on the fitted dose curve; in most records, active means well fitted cell-killing curve with a large enough effect in the repeat runs; inconclusive means weak or mixed curves; inactive means flat fitted curve, though single readings scatter.
# Experiment: qHTS assay to identify small molecule antagonists of the estrogen receptor beta (ER-beta) signaling pathway - cell viability counter screen (AID 1259382); further: nearly all actives have a fitted effect of over 55% in size
# Conditions: ER-beta-UAS-bla HEK293T viability, CellTiter-Glo luminescence, 16 h; series mostly up to 92.4 µM; activity change, negative = cytotoxicity: at the top concentration
# Text: U.S. Tox21 Program National Center for Advancing Translational Sciences [NCATS] NIH Chemical Genomics Center [NCGC] U.S. Environmental Protection Agency [EPA] National Institutes of Environmental Health Sciences [NIEHS] National Toxicology Program [NTP] U.S. Food and Drug Administration [FDA] Tox21 Assay Overview: Estrogen receptor (ER), a nuclear hormone receptor, plays an important role in development, metabolic homeostasis and reproduction. Two subtypes of ER, ER-alpha and ER-beta, have similar expression patterns with some uniqueness in both types. Endocrine disrupting chemicals (EDCs) and their interactions with steroid hormone receptors like ER causes disruption of normal endocrine function. To identify the compounds that inhibit ER signaling, an ER-beta-UAS-bla GripTite cell line (Life Technologies, Madison, WI, USA) containing a beta-lactamase reporter gene under the control of an UAS response element was used to screen Tox21 10K compound library. The cytotoxicity of the Tox21 compound library against the ER-beta-bla cell line was tested in parallel by measuring the cell viability using CellTiter-Glo assay in the same wells.
# Tox21 Assay Protocol Summary: ER-beta-UAS-bla HEK293T cells were dispensed at 2,000 cells/4 uL of assay medium containing 2% charcoal stripped FBS per well into black wall/clear-bottom 1536-well plates using a Multidrop Combi (ThermoFisher Scientific, Waltham, MA) dispenser. After the assay plates were incubated at a 37C and 5% CO2 for 6 hr, 23 nL of compounds dissolved in DMSO, positive controls or DMSO only was transferred to the assay plate by a Pintool station (Kalypsys, San Diego, CA), followed by addition of 1 uL (1nM as final concentration) of 17-beta-estradiol (E2) in assay medium using a Flying Reagent Dispenser (FRD, Aurora Discovery, San Diego, CA). The plates were incubated at 37C and 5% CO2 for 16 hr. Then 1 uL of LiveBLAzer B/G FRET substrate was added using a Flying Reagent Dispenser, the plates were incubated at room temperature for 2 hours, and fluorescence intensity was measured by an Envision plate reader (PerkinElmer, Shelton, CT). For cell viability readout that measures cytotoxicity, 4 uL/well of CellTiter-Glo reagent was added into the assay plates using a FRD. After 30 min incubation at room temperature, the luminescence intensity in the plates was measured using a ViewLux (PerkinElmer) plate reader.
# On the % scale 0 is the no-effect control and ±100 the full control effect; potency means the concentration at half of the fitted maximal effect.
SMILES,"activity change, negative = cytotoxicity",Potency
CC[N+]1(CCOC(=O)C(O)(c2ccccc2)c2ccccc2)CCCCC1,0.849% [at 42.5 µM] (inactive),–
O=C(O)c1cc(I)cc(I)c1I,-13.5% (inactive),–
CN1C(=O)CN=C(c2ccccc2)c2cc([N+](=O)[O-])ccc21,0.484% [at 42.5 µM] (inactive),–
O=C(CCl)CCl,–,inactive
O=C(O)C(F)(F)C(F)(F)C(F)(F)C(F)(F)C(F)(F)F,-1.03% (inactive),–
O=C(O)c1ccc(=O)[nH]c1,8.68% [at 42.5 µM] (inactive),–
CN[C@@H](C)[C@H](O)c1ccccc1,-0.361% [at 42.5 µM] (inactive),–
CCN(C(C)=O)c1cccc(-c2ccnc3c(C#N)cnn23)c1,1.68% [at 42.5 µM] (inactive),–
O=C(Cl)OCCOCCOC(=O)Cl,-0.101% (inactive),–
CC(C)(C)NCC(O)c1ccccc1Cl (stereo not given),1.25% [at 42.5 µM] (inactive),–
O=C([O-])c1ccccn1.O=C([O-])c1ccccn1.O=C([O-])c1ccccn1.[Cr+3],-3.16% (inactive),–
O=C(O)CCCOc1ccc(Cl)cc1Cl,-5.19% (inactive),–
C[C@]12CC[C@H]3[C@@H](CCC4=CC(=O)CC[C@@H]43)[C@@H]1CC[C@@H]2OC(=O)CCc1ccccc1,3.09% [at 42.5 µM] (inactive),–
CCC1(CC)C(=O)NC(=O)NC1=O,-2.89% [at 42.5 µM] (inactive),–
CCC(C)(C)c1ccc(O)c(C(C)(C)CC)c1,–,53.9 µM (active) and 30.6 µM (active)
CC(CC(C(N)=O)(c1ccccc1)c1ccccc1)N(C)C (stereo not given),6.24% [at 42.5 µM] (inactive),–
O=C1NC(=O)C(=O)C(=O)N1,2.41% (inactive),–
CN(C)C(=O)Nc1cccc(OC(=O)NC(C)(C)C)c1,0.262% (inactive),–
O=C(N[C@H]1CN2CCC1CC2)c1ccc2c(c1)OCCO2,1.24% (inactive),–
CCC(C)(C)O,-2.97% (inactive),–

SMILES,"activity change, negative = cytotoxicity",Potency
COC1CC(=C(c2cccs2)c2cccs2)C[N+](C)(C)C1 (stereo not given),4.91% [at 42.5 µM] (inactive),–
Cc1ccccc1,8.1% (inactive),–
CN(C)N,-2.47% (inactive),–
O=C1c2ccccc2C(=O)N1SC(Cl)(Cl)Cl,–,inactive
Nc1cc(Cl)cc(C(=O)O)c1Cl,–,inactive
C=CCc1ccccc1O,4.17% (inactive),–
CC[N+]1(C)CCCC(OC(=O)C(O)(c2ccccc2)c2ccccc2)C1 (stereo not given),14.5% [at 42.5 µM] (inactive),–
CCOP(=S)(OCC)Oc1ccc(S(C)=O)cc1 (stereo not given),0.921% (inactive),–
CCCCCCCCCCCCN(C)C,-0.0802% (inactive),–
CC(Cl)C(=O)O (stereo not given),7.52% (inactive),–
OC[P+](CO)(CO)CO,–,inactive
Cc1ccc2c(C)cccc2c1,8.48% (inactive),–
CC(C)(C)c1ccc(CCOc2ncnc3ccccc23)cc1,0.998% (inactive),–
CCC1(C2=NCCN2)Cc2ccccc2O1 (stereo not given),0.661% [at 42.5 µM] (inactive),–
C[N+]1(CCF)[C@@H]2CC[C@H]1CC(OC(=O)C(O)(c1ccccc1)c1ccccc1)C2 (stereo not given in full),0.34% [at 42.5 µM] (inactive),–
CCCC(C)(COC(N)=O)COC(=O)NC(C)C (stereo not given),–,inactive
CCOC(=O)c1cn2nc(OP(=S)(OCC)OCC)cc2nc1C,1.96% (inactive),–
c1ccc2c(c1)-c1cccc3cccc-2c13,–,inactive
CCCCC1C(=O)NC(=O)N(C2CCCCC2)C1=O (stereo not given),13.9% [at 42.5 µM] (inactive),–
O=[N+]([O-])c1cc(Cl)c(Cl)cc1Cl,-1.19% (inactive),–
